Results as given in PubChem BioAssay AID1159580 (chemical genetic matrix, 2015).
Several values for one entry are separate records, joined by “and”; a condition that tells them apart may be missing. Equal values may be shown once. In all, about 5,500 compounds went through this assay and about 2,000 (36%) were called active. Inconclusive results (about 18%) are left out. Cut-off read from the data, not from the text of the source: active = normalized growth mostly below about 0.91 (no sharp cut-off); inconclusive = no clear call, values can overlap the other calls; inactive = mostly above about 0.92. The list shows a part of the results.

Assay: chemical genetic growth profiling, strain panel (AID 1159580);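 note: tested at 20 µM; growth read once vehicle control cultures reached saturation at 30 °C; 1 = growth at the plate median or of vehicle wells; lower values mean less growth of the strain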
Conditions: S. cerevisiae deletion strains, growth OD

Measured: normalized growth

CO[C@@H]1[C@@H](OC(N)=O)[C@@H](O)[C@H](Oc2ccc3c(O)c(NC(=O)c4ccc(O)c(CC=C(C)C)c4)c(=O)oc3c2C)OC1(C)C
inactive: locus YAL013W, strain DEP1, hits give low values 1.02 | locus YAL021C, strain ccr4, hits give low values 1.03 | locus YAL026C, strain drs2, hits give low values 1.02 | locus YAL030W, strain snc1, hits give low values 1.03 | locus YBL061C, strain skt5, hits give low values 1.02 | locus YBR009C, strain hhf1, hits give low values 1.02 | locus YBR021W, strain FUR4, hits give low values 1.04 | locus YBR023C, strain chs3, hits give low values 1.04 | locus YBR171W, strain sec66, hits give low values 1.06 | locus YBR229C, strain ROT2, hits give low values 1.01 | locus YBR231C, strain swc5, hits give low values 1.04 | locus YBR279W, strain paf1, hits give low values 1.05 | locus YCL011C, strain gbp2, hits give low values 1.03 | locus YCL016C, strain dcc1, hits give low values 1.04 | locus YCL029C, strain bik1, hits give low values 0.995 | locus YCL061C, strain MRC1, hits give low values 1.03 | locus YCL069W, strain vba3, hits give low values 1.03 | locus YCR088W, strain abp1, hits give low values 1.04 | locus YDL005C, strain med2, hits give low values 1.04 | locus YDL035C, strain GPR1, hits give low values 1.01 | locus YDL040C, strain nat1, hits give low values 1.03 | locus YDL074C, strain BRE1, hits give low values 0.955 | locus YDL101C, strain DUN1, hits give low values 1.02 | locus YDL134C, strain PPH21, hits give low values 1.01 | locus YDL185W, strain tfp1, hits give low values 0.945 | locus YDL192W, strain arf1, hits give low values 0.988 | locus YDR001C, strain nth1, hits give low values 1.03 | locus YDR069C, strain doa4, hits give low values 1.01 | locus YDR101C, strain arx1, hits give low values 1.01 | locus YDR137W, strain rgp1, hits give low values 0.998 | locus YDR150W, strain NUM1, hits give low values 1.02 | locus YDR159W, strain sac3, hits give low values 0.98 | locus YDR162C, strain NBP2, hits give low values 0.968 | locus YDR195W, strain ref2 1.04 | locus YDR297W, strain sur2, hits give low values 1.03 | locus YDR318W, strain mcm21, hits give low values 0.991 | locus YDR334W, strain swr1, hits give low values 1.03 | locus YDR335W, strain msn5, hits give low values 1.06 | locus YDR388W, hits give low values 0.991 | locus YDR392W, strain spt3, hits give low values 0.999 | locus YDR502C, strain sam2, hits give low values 0.999 | locus YEL003W, strain gim4, hits give low values 0.999 | locus YEL037C, strain rad23, hits give low values 1.04 | locus YEL061C, strain CIN8 (second series), hits give low values 1.02 | locus YEL061C, strain CIN8, hits give low values 0.992 | locus YER015W, strain faa2, hits give low values 1.04 | locus YER016W, strain bim1, hits give low values 1.03 | locus YER110C, hits give low values 0.985 | locus YER111C, strain swi4, hits give low values 1.03 | locus YER155C, strain BEM2 (second series), hits give low values 1.06 | locus YER155C, strain BEM2, hits give low values 1.04 | locus YER167W, strain BCK2, hits give low values 1.02 | locus YFR010W, strain ubp6, hits give low values 1.02 | locus YGL078C, strain dbp3, hits give low values 0.954 | locus YGL086W, strain mad1, hits give low values 1.02 | locus YGL167C, strain pmr1, hits give low values 1.02 | locus YGL173C, strain kem1, hits give low values 1.05 | locus YGL227W, strain vid30, hits give low values 1.03 | locus YGL240W, strain doc1, hits give low values 1.01 | locus YGL248W, strain PDE1, hits give low values 1.02 | locus YGL253W, strain hxk2, hits give low values 1 | locus YGR078C, strain PAC10, hits give low values 1.01 | locus YGR135W, strain pre9, hits give low values 0.993 | locus YGR229C, strain SMI1, hits give low values 1.01 | locus YGR252W, strain gcn5, hits give low values 1.16 | locus YHR013C, strain ard1, hits give low values 1.05 | locus YHR027C, strain rpn1, hits give low values 1.04 | locus YHR030C, strain SLT2, hits give low values 1.02 and 0.882 | locus YHR079C, strain IRE1 (second series), hits give low values 0.986 | locus YHR079C, strain IRE1, hits give low values 0.87 | locus YHR094C, strain hxt1, hits give low values 0.995 | locus YHR129C, strain ARP1, hits give low values 1 | locus YHR142W, strain chs7, hits give low values 1.01 | locus YHR200W, strain rpn10, hits give low values 0.989 | locus YIL066C, strain RNR3, hits give low values 1.01 | locus YIL073C, strain SPO22, hits give low values 0.71 | locus YIL125W, strain kgd1, hits give low values 0.964 | locus YIR030C, strain dcg1, hits give low values 0.992 | locus YJL092W, strain hpr5, hits give low values 1.03 | locus YJL095W, strain BCK1 (second series), hits give low values 1.04 | locus YJL095W, strain BCK1, hits give low values 1.04 and 0.919 | locus YJL115W, strain asf1, hits give low values 1.04 | locus YJL129C, strain trk1, hits give low values 0.971 | locus YJL134W, strain LCB3, hits give low values 1.01 | locus YJL154C, strain vps35, hits give low values 1.04 | locus YJL164C, strain tpk1, hits give low values 1.02 | locus YJL166W, strain qcr8, hits give low values 1.04 | locus YJL168C, strain set2, hits give low values 0.988 | locus YJL187C, strain SWE1 (second series), hits give low values 1.01 | locus YJL187C, strain SWE1, hits give low values 1.03
